According to PubChem BioAssay (NCATS):
Inconclusive results are not listed. The source made the active and inactive calls. Unless noted, calls follow the shape of the dose curve; as a rule, active = well fitted curve in the direction sought with a large enough effect; inconclusive = small, poorly fitted or top-dose-only effect, or another doubt; inactive = no such curve, though single readings can be large; an effect the other way counts as inactive or inconclusive.

Experiments:
[1] = target: Aldehyde dehydrogenase, mitochondrial (Homo sapiens) (UniProt P05091); experiment: qHTS for Inhibitors of the Aldehyde Dehydrogenase Family (ALDH2) Confirmatory screens (AID 2061303; active = well fitted inhibition curve with a large enough effect; title and protocol of this record describe different tests; also: nearly all actives have a fitted effect of over 45% in size; also: potency is read from the fitted curve at half-maximal effect)
[2] = qHTS for Inhibitors of the Aldehyde Dehydrogenase Family (ALDH1A2, ALDH1A3, ALDH2, ALDH3A1) (AID 2061307); also: nearly all actives have a fitted effect of over 50% in size; as to Potency: test system not described further here; potency is read from the fitted curve at half-maximal effect
[3] = target: Aldehyde dehydrogenase, mitochondrial (Homo sapiens) (UniProt P05091); experiment: qHTS for Inhibitors of the Aldehyde Dehydrogenase Family (ALDH2) Primary screen (AID 2061308); also: nearly all actives have a fitted effect of over 55% in size; also: potency is read from the fitted curve at half-maximal effect
[4] = target: Retinaldehyde dehydrogenase 3 (Homo sapiens) (UniProt P47895); experiment: qHTS for Inhibitors of the Aldehyde Dehydrogenase Family (ALDH1A3) Confirmatory screens (AID 2061311); also: nearly all actives have a fitted effect of over 60% in size; also: potency is read from the fitted curve at half-maximal effect
[5] = target: Retinal dehydrogenase 2 (Homo sapiens) (UniProt O94788); experiment: qHTS for Inhibitors of the Aldehyde Dehydrogenase Family (ALDH1A2) Confirmation screens (AID 2061314); also: nearly all actives have a fitted effect of over 65% in size; also: potency is read from the fitted curve at half-maximal effect
[6] = target: Aldehyde dehydrogenase 1A1 (Homo sapiens) (UniProt P00352); experiment: qHTS for Inhibitors of the Aldehyde Dehydrogenase Family (ALDH1A1) Confirmatory screens (AID 2061316); also: nearly all actives have a fitted effect of over 65% in size; also: potency is read from the fitted curve at half-maximal effect
[7] = target: Retinaldehyde dehydrogenase 3 (Homo sapiens) (UniProt P47895); experiment: qHTS for Inhibitors of the Aldehyde Dehydrogenase Family (ALDH1A3) Primary screen (AID 2061315)

Measured: Potency

N#Cc1c(C(=O)c2cccs2)no[n+]1[O-]
active: [1] 3.98 µM | [2] 2.24 µM | [3] 0.282 µM | [4] 1.59 µM | [5] 3.16 µM | [6] 0.225 µM

N#CSc1cc(SC#N)c(N)nc1N
active: [1] 14.1 µM | [2] 5.62 µM | [3] 3.55 µM | [4] 10.1 µM | [5] 1.79 µM | [6] 0.896 µM
inactive: [7]

O=C(C1CCN(c2nc(-c3ccc(Br)cc3)cs2)CC1)N1CCOCC1
active: [2] 11.3 µM
inactive: [1] | [3] | [4] | [5] | [7] | [6]

CCOc1cc(CNc2ccc(O)cc2)ccc1OCc1ccc(Cl)cc1
active: [1] 10.1 µM | [2] 11.3 µM | [3] 3.16 µM | [4] 1.01 µM | [5] 0.504 µM | [6] 6.34 µM

c1cncc(-c2ccc(CNc3nc(C4CCCC4)nc4ccccc34)cc2)c1
active: [4] 11.3 µM
inactive: [1] | [2] | [3] | [5] | [7] | [6]

FC(F)(F)c1cccc(N2CCN(C(=S)Nc3nccc4cccnc34)CC2)c1
active: [1] 11.3 µM | [2] 28.2 µM | [3] 7.94 µM | [4] 11.3 µM | [5] 10.1 µM | [6] 7.98 µM

CC1(C)C[C@H]2C=C(C=O)[C@]3(C(=O)O)C[C@]3(C)[C@H]2C1
inactive: [1] | [2] | [3] | [4] | [5] | [7] | [6]

COc1cc(NS(=O)(=O)c2ccc([N+](=O)[O-])cc2)c2ncccc2c1
active: [1] 7.08 µM | [2] 0.712 µM | [3] 20 µM | [4] 10 µM | [5] 3.16 µM | [6] 5.65 µM

NC(=O)c1ccc(C[C@H](C(=O)O)N2C(=O)c3ccc(C(=O)O)cc3C2=O)cc1
inactive: [1] | [2] | [3] | [4] | [5] | [7] | [6]

O=C(O)c1ccc(O)c2ncc(N3CCCN(C4CCCC4)CC3)cc12
inactive: [1] | [2] | [3] | [5] | [6]
active: [4] 14.2 µM

CCOC(=O)c1cccc(-n2cnc(/C=C3\NC(=O)N(CC(=O)O)C3=O)c2)c1
inactive: [1] | [2] | [3] | [4] | [5] | [7] | [6]

COc1cc(F)cc(F)c1[S+](=O)([O-])N1CCN([S+](=O)([O-])c2ccc3c(c2)OCCO3)CC1
inactive: [1] | [2] | [3] | [4] | [5] | [7] | [6]

NC(=O)C1CCN(c2ncc(-c3ccc4c(c3)OCCO4)s2)CC1
active: [1] 0.896 µM | [2] 7.12 µM | [4] 7.98 µM | [5] 8.96 µM | [6] 0.712 µM
inactive: [3]

O=C(O)c1ccc(S(=O)(=O)N[C@H](Cc2ccc(C(F)(F)F)cc2)C(=O)O)cc1
inactive: [1] | [2] | [3] | [4] | [5] | [7] | [6]

COc1ccc(C2=Nn3c(nnc3-c3cc(OC)cc(OC)c3)SC2)cc1
inactive: [1] | [2] | [3] | [4] | [5] | [7] | [6]

COc1ccc(N2Cc3cccc(C(=O)O)c3C2=O)c(OC)c1
inactive: [1] | [2] | [3] | [4] | [5] | [7] | [6]

Cc1nnc(-c2ccccc2C(C)C)nc1NCc1ccc(-c2cccnc2)cc1
active: [4] 12.7 µM
inactive: [1] | [2] | [3] | [5] | [7] | [6]

S=C(NCCCc1cnc[nH]1)NCCCN(Cc1ccc(Cl)c(Cl)c1)c1ccccn1
inactive: [1] | [2] | [3] | [4] | [5] | [7] | [6]

CC(C)c1ccccc1-c1ncc(F)c(NC(C)(C)c2ccc(-c3cccnc3)cc2)n1
inactive: [1] | [2] | [3] | [4] | [5] | [7] | [6]

COc1ccc(-c2csc(N3CCC(C(N)=O)CC3)n2)cc1
inactive: [1] | [2] | [3] | [4] | [5] | [7] | [6]

Cc1cc(C)nc(NC(=S)N2CCN(c3ccc4ccccc4c3)CC2)c1
active: [1] 11.3 µM | [2] 3.55 µM | [3] 11.2 µM | [4] 7.12 µM | [5] 12.7 µM | [6] 2.83 µM

N#Cc1c(-c2ccc(F)cc2)no[n+]1[O-]
active: [2] 12.7 µM
inactive: [1] | [3] | [4] | [7]
